The results in this text go back to PubChem BioAssay (NCI).

Compounds without any hit were thinned out: in the full panel of roughly 83,000, 20% have a hit.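 Treatment: one concentration, 48 hours, 96-well format. Scoring: percent growth, with anything below 10 considered active.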 Values without a mark were called inactive. The source made the active and inactive calls.

What all share (experiment): NCI-60 one-dose screen, 48 h (100 = growth as untreated, 0 = no growth, -100 = all killed)
Common to all, as to conditions: 10 µM unless noted

In assay [1] the test system is SK-MEL-2 melanoma.
Assay [2] concerns EKVX NSCLC.
For assay [3], the system named is SN12C renal.
The test system of assay [4] is UO-31 renal.
In assay [5] the test system is TK-10 renal.
Assay [6] concerns ACHN renal.
Assay [7] concerns CAKI-1 renal.
The subject of assay [8] is A498 renal.
For assay [9], the system named is CCRF-CEM leukemia.
The test system of assay [10] is MOLT-4 leukemia.

For the compound `CC(=O)Oc1ccccc1C(=O)/C=C/c1cccc([N+](=O)[O-])c1`, the growth in [1] was 96.2%; in assay [2], 75.6%; in assay [3], 78.9%; in [4], -28.1% (active); in assay [5], 134%; in assay [6], 75.3%. Besides, the growth in [7] is 67.6%; in assay [8], 92.6%; in assay [9], 5.04% (active); in assay [10], 50.8%.
Turning to `CC(C)C[C@@H](NC(=O)[C@@H](Cc1ccccc1)NC(=O)c1cnccn1)B1O[C@H]2[C@H](O)[C@@H](C(=O)NCCCC[C@@H]3NC(=O)[C@@H](Cc4ccccc4)NC(=O)[C@H](CC(=O)O)NC(=O)CNC(=O)[C@H](CCCN=C(N)N)NC3=O)O[C@@H](CN)[C@H]2O1`, the growth in [1] was -38.5% (active); in [2] it was -12.6% (active); in [3], -29.5% (active); in [4], -16.4% (active); in assay [5] it was -79.1% (active); in assay [6], -8.22% (active). Further, the growth in assay [7] was -44.2% (active); in assay [8] it was -94.5% (active); in assay [9], 6.17% (active); in assay [10] it was 0.435% (active).
Regarding `Cn1cc(-c2nc(-c3cn(C)c4ncccc34)cs2)c2ccccc21`, the growth in assay [1] was 28.6%; in [2], 62.6%; in assay [3], 52.8%; in [4], 62.4%; in assay [5] it was 50.5%; in [6] it was 49.6%. For the same compound, the growth was 28.3% in [7], 45.4% in assay [8], 47.1% in [9] and 31.7% in [10].
With `COc1cc(-c2cc3cc(O)ccc3oc2=O)cc(OC)c1OC`, the growth was 92.7% in assay [1]; 78.7% in assay [2]; 93.6% in assay [3]; 66.7% in assay [4]; 104% in assay [5]; 81.8% in [6]. Further, the growth was 84.6% in [7], 100% in assay [8], 94.5% in assay [9] and 94.2% in assay [10].
For `O=C1CN(c2ccccc2)C(=O)C1C(=O)Nc1ccc(Cl)c(Cl)c1` (stereo not given), the growth in [1] is 18.1% [100 µM]; in assay [2], 47.4% [100 µM]; in assay [3] it was 17.6% [100 µM]; in assay [4], 5.84% [100 µM] (active); in assay [5], 26.4% [100 µM]; in assay [6], 2.16% [100 µM] (active). For the same compound, the growth in assay [7] is -2.42% [100 µM] (active); in assay [8], 11.3% [100 µM]; in assay [9], 35.9% [100 µM]; in assay [10] it was 6.47% [100 µM] (active).
`N#Cc1cnc2cc(OC[C@@H](O)CO)c(NC(=O)CC3CSSC3)cc2c1Nc1ccc(OCc2cccc(F)c2)c(Cl)c1`: the growth in assay [1] was -67.7% (active); in assay [2], -68% (active); in assay [3], -70.3% (active); in assay [4], 50.5%; in [5], -60.5% (active); in [6] it was 3.6% (active). Further, the growth in assay [7] is 62.7%; in assay [8], -62% (active); in [9], -46.4% (active); in assay [10], -50.4% (active).
Regarding `N#CC1C(=N)Cc2ccccc2-c2ccccc21` (stereo not given), the growth in [1] is 31.1%; in assay [2] it was 67.1%; in [3] it was 54.2%; in [4], 53.8%; in [5] it was 78.1%; in assay [6], 75%. Also, the growth in [7] was 29%; in assay [8], 55.3%; in assay [9] it was 62.6%; in [10] it was 25.8%.
With `CC[C@]12C=CCN3CC[C@@]4(c5cc([C@H]6CCC(=O)N6)c(OC)cc5N(C)[C@H]4[C@@](O)(C(=O)OC)[C@@H]1OC(C)=O)[C@@H]32`, the growth in [1] is 98.4% [2.5 µM]; in assay [2] it was 111% [2.5 µM]; in assay [3], 96.9% [2.5 µM]; in assay [4], 86.3% [2.5 µM]; in [5] it was 106% [2.5 µM]; in assay [6], 90% [2.5 µM]. For the same compound, the growth is 94.4% [2.5 µM] in assay [7], 116% [2.5 µM] in [8], 99.6% [2.5 µM] in [9] and 102% [2.5 µM] in assay [10].
Take `Cc1cc(C)nc(NC(N)=NCCc2ccccc2)n1`: the growth in [1] is 38.4%; in assay [2] it was 59.7%; in assay [3], 45.1%; in [4], 69.2%; in [5], 75.6%; in assay [6], 46.9%. Moreover, the growth was 93.6% in assay [7], 86.9% in assay [8], 45.3% in [9] and 47.7% in assay [10].
`COc1cnc2c(c1)C(=O)c1c-2n(CCCNC(C)C)c(=O)c2cc([N+](=O)[O-])ccc12`: the growth was -58.6% (active) in assay [1]; -50% (active) in assay [2]; -54.6% (active) in assay [3]; -75.6% (active) in [4]; -63.6% (active) in [5]; -84.5% (active) in [6]. Moreover, the growth in assay [7] was -71.8% (active); in [8] it was -84.7% (active); in assay [9], 2.43% (active); in assay [10], -15.6% (active).
Consider `CCOC(=O)C/C(=C\c1ccccc1)C(C)=O`, for which the growth in assay [1] was 89.3%; in [2], 102%; in assay [3] it was 105%; in [4], 99.3%; in assay [5], 96.3%; in [6] it was 107%. Also, the growth in assay [7] is 94.5%; in assay [8], 114%; in assay [9] it was 90.3%; in [10], 93.8%.
